A number with no mark means an inactive call. Results filed as inconclusive are left out. A call without a number means that no potency is given here. Active and inactive are the calls of the source. The call rests on the fitted dose curve; in most records, active means well fitted curve in the direction sought with a large enough effect; inconclusive means small, poorly fitted or top-dose-only effect, or another doubt; inactive means no such curve, though single readings can be large; an effect the other way counts as inactive or inconclusive.
Tests used:
[1] = molecular target: Luciferin 4-monooxygenase (Photinus pyralis) (UniProt P08659); test: Primary firefly luciferase (FLuc) qHTS assay for identification of artifact compounds. (AID 1845220); further: nearly all actives have a fitted effect of over 60% in size; further: potency means the concentration at half of the fitted maximal effect
How it was run: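 Enzymatic FLuc inhibition assay: compounds pre-exposed to luciferin/ATP (10 uM each) for 15 min, then purified P. pyralis enzyme at 10 nM added. Read-out: luminescence at 5 min.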

[2] = Primary fluorescence-based thiol-reactive (MSTI) qHTS assay for identification of artifact compounds. (AID 1845221); further: nearly all actives have a fitted effect of over 65% in size; further: potency means the concentration at half of the fitted maximal effect
How it was run: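 One-hour, room-temperature, dark incubation of compound with 4 uM MSTI in PBS (pH 7.4, 2% DMSO) precedes a fluorescence read at 525 nm excitation, 598 nm emission; Hill-equation fitting yields concentration-response values.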

[3] = system: Nanoluciferase (engineered Oplophorus gracilirostris luciferase); test: Primary Nanoluciferase (NLuc) qHTS assay for identification of artifact compounds. (AID 1845222);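 further: NLuc secreted into diluted conditioned medium of S16 cells; series mostly up to about 54 µM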
How it was run: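 S16 cell supernatant NLuc, 1:55; cpds qHTS; 15 min RT dark; Nano-Glo substrate 1:100, 5 min; luminescence; Hill fit of % inhibition.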

[4] = Primary redox qHTS assay for identification of artifact compounds. (AID 1845223)
How it was run: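 Amplex Red (25 uM) and HRP (250 mU/mL) in HBSS, with compounds for 15 min, then 250 uM DTT for 30 min, room temperature, dark. Fluorescence 525/598 nm read; normalized to DMSO and 10 uM DA3003; Hill fit.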

[5] = molecular target: Phospholipid hydroperoxide glutathione peroxidase GPX4 (Homo sapiens) (UniProt P36969); test: Primary qHTS Assay for Inhibitors of Recombinant Selenoprotein Glutathione Peroxidase 4 (GPX4) (AID 1845192); further: nearly all actives have a fitted effect of over 65% in size; further: potency means the concentration at half of the fitted maximal effect
How it was run: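 GR-coupled assay: recombinant GPX4 preincubated 30 min with compound at room temperature; final 200 nM GPX4, 1 mM GSH, 0.5 mM cumene hydroperoxide, 0.5 mM NADPH, 100 nM GR, 0.01% BSA, pH 7.5 Tris. NADPH fluorescence (340/450 nm) read at 0 and 15 min.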

Phospholipid hydroperoxide glutathione peroxidase GPX4 (Homo sapiens), sequence (P36969 whole entry, looked up): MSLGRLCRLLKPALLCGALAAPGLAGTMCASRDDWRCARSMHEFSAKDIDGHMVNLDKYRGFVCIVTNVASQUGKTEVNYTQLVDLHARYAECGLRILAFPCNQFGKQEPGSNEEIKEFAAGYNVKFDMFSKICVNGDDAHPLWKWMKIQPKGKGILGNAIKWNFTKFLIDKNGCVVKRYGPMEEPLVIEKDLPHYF

| SMILES | Potency [1] | Potency [2] | Potency [3] | Potency [4] | Potency [5] |
| --- | --- | --- | --- | --- | --- |
| C[C@@H](c1ccc2nccn2c1)n1nnc2ncc(-c3cnn(C)c3)nc21 | inactive | inactive | inactive | inactive | – |
| Fc1ccc(N2CCCCC2)c(NC(=S)c2ccncc2)c1 | inactive | – | inactive | inactive | inactive |
| COc1ccnc(CS(=O)c2nc3cc(OC(F)F)ccc3[nH]2)c1OC (configuration not stated) | inactive | 21.2 µM (active) | inactive | – | – |
| O=C(Nc1ccc(-c2ccnc(Nc3ccc(N4CCOCC4)cc3)n2)cc1)C1CCCN1 (configuration not stated) | – | 11.9 µM (active) | inactive | inactive | inactive |
| Cc1cc2occ(CN(C)CCN(C)Cc3cn(-c4cccc(C(F)(F)F)c4)c4ccccc34)c(=O)c2cc1C | inactive | – | inactive | inactive | inactive |
| Cn1cc(-c2cnn3c(N)c(Br)c(C4CCCNC4)nc23)cn1 (configuration not stated) | inactive | – | inactive | inactive | inactive |
| Cc1nc2ccc(CN(C)c3ccc(C(=O)NC(CCC(=O)O)C(=O)O)s3)cc2c(=O)[nH]1 (configuration not stated) | inactive | – | inactive | inactive | inactive |
| COc1cc2ncc(-c3ccccc3)nc2cc1OC | – | inactive | inactive | inactive | 20.2 µM (active) |
| CCC(C(C)O)n1ncn(-c2ccc(N3CCN(c4ccc(OCC5COC(Cn6cncn6)(c6ccc(F)cc6F)C5)cc4)CC3)cc2)c1=O (configuration not stated) | inactive | – | inactive | inactive | inactive |
| c1cc(NC2CCNCC2)nc(-c2cnc3ccccn23)c1 | inactive | – | inactive | inactive | 16.1 µM (active) |
| C=CC(C)(C)C12CC3C(=O)N4C(CC5(C(C)(C)C=C)c6ccccc6NC45)C(=O)N3C1Nc1ccccc12 (configuration not stated) | inactive | – | inactive | inactive | inactive |
| Nc1nc(Nc2ccc3c(c2)CCC(N2CCCC2)CC3)nn1-c1cc2c(nn1)-c1ccccc1CCC2 (configuration not stated) | inactive | – | inactive | inactive | inactive |
| Cc1cc(-c2nc3cc(F)ccc3s2)ccc1NC(=O)[C@@H](N)CCCCN | 1.9 µM (active) | inactive | inactive | – | – |
| CC(=O)Nc1cccc(-c2csc(Nc3cc(C)ccn3)n2)c1 | 3.01 µM (active) | – | – | inactive | inactive |
| NS(=O)(=O)c1ccc(N2N=C(c3ccccc3)CC2c2ccccc2)cc1 (configuration not stated) | – | inactive | inactive | inactive | 16.1 µM (active) |
| COC(=O)c1ccc2c(c1)[nH]c1ncnc(NCCCN3CCCCC3)c12 | inactive | inactive | inactive | inactive | – |
| Cc1cc(N2CCOCC2)ccc1Nc1nc(NC2CCCCC2)c2[nH]cnc2n1 | inactive | 1.68 µM (active) | inactive | inactive | – |
| COc1cc2c(NC3CCN(C(C)C)CC3)nc(N3CCC(F)(F)CC3)nc2cc1OCCCN1CCCC1 | inactive | – | inactive | – | 25.5 µM (active) |
| COc1cc(CCc2cc(NC(=O)c3ccc(N4CC(C)NC(C)C4)cc3)n[nH]2)cc(OC)c1 (configuration not stated) | inactive | – | – | inactive | inactive |
| CCCCCc1ccc(/C=C/C(=O)Nc2cc(Cl)ccc2C(=O)O)cc1 | inactive | inactive | inactive | inactive | – |
| CCOC(=O)N1c2ccc(C(F)(F)F)cc2C(N(Cc2cc(C(F)(F)F)cc(C(F)(F)F)c2)C(=O)OC)CC1CC (configuration not stated) | inactive | – | inactive | inactive | inactive |
| CN(C)S(=O)(=O)c1ccc(NC(=S)N2CCC(C(O)(c3ccccc3)c3ccccc3)CC2)cc1 | inactive | inactive | inactive | inactive | – |
| C=CC(=O)N1CCCC(n2nc(-c3ccc(Oc4ccccc4)cc3)c3c(N)ncnc32)C1 (configuration not stated) | inactive | – | inactive | inactive | inactive |
| COc1cc(C2OC(c3ccc(OC)c(OC)c3)C(C)C2C)ccc1O (configuration not stated) | – | – | inactive | inactive | – |
| N#C/C(=C1\Nc2ccccc2S1)c1ccnc(NCCc2cccnc2)n1 | – | 1.34 µM (active) | – | inactive | inactive |
